# AMPAR-TARP mod – modulators of GluA2-stargazin AMPA receptor complexes, primary screen, cell-based, membrane potential dye; Voltage-dependent calcium channel gamma-2 subunit (Mus musculus) + Glutamate receptor 2 …; HEK293 GluA2+stargazin, membrane potential dye (FDSS), glutamate EC50; hits were called plate by plate, in both directions; calls only at 30 µM; hit rate 3.5% among 40,000; AID 1259245, 2017;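 active means any of four per-well response measures lying three or more SD from its plate-wide compound average, in either direction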
# GIRK2 activator – activators of NPY4-receptor-primed GIRK2 channels, summary, cell-based, HEK293, thallium flux; 34,000 tested, under 10 active; G protein-activated inward rectifier potassium channel 2 (Homo sapiens), P48051; HEK293 GIRK2/NPY4 cells, thallium flux fluorescence; activation (% efficacy), % for hits at 37.5 µM;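 active means primary screen hit, no activity in plain HEK293 cells, and in GIRK2-only cells above 5% efficacy rising with concentration; inactive means the rest, including fluorescent compounds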;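 further: efficacy is normalized control-subtracted fluorescence 15 s after thallium addition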
# Numbers without * were called inactive; i = inactive; . = no result shown; + = active, no number. Shown is part of a subset that was picked to be rich in hits.
SMILES,AMPAR-TARP mod,GIRK2 activator
Cc1ccc(C)c(N2CCN(C(=O)c3ccc(Cn4c(=O)[nH]c5ccccc5c4=O)cc3)CC2)c1,+,i
O=C(Nc1ccc2nccnc2c1)c1csc2c1CCCC2,+,i
O=C(NC1CC(=O)N(c2ccccc2)C1)c1ccccc1C(F)(F)F (centres undefined),i,.
c1coc(CNc2nc(N3CCOCC3)nc(N3CCOCC3)n2)c1,i,i
Cc1ccc(C(CNC(=O)NC2CCCCC2)N2CCOCC2)cc1 (centres undefined),+,i
c1ccc(N2CCN(c3nc(NCc4ccco4)c4ccccc4n3)CC2)cc1,i,.
CCN(CC)S(=O)(=O)CCNC(=O)c1ccccc1,+,.
CCOCCn1c(N2CCN(C/C=C\c3ccccc3)CC2)nc2c1c(=O)[nH]c(=O)n2C,i,.
COc1ccc(S(=O)(=O)N2CCN(c3ccc(Nc4ccncc4)nn3)CC2)cc1,+,i
O=C(CCCS(=O)(=O)c1ccccc1)Nc1nc(-c2ccc(Br)s2)cs1,+,i
CC1(C)CS(=O)(=O)N(c2ccc(Cl)c(C(=O)Nc3nccs3)c2)C1=O,i,i
CCOCCn1c(=O)c2c(nc3n(-c4cccc(C)c4)c(-c4ccccc4)cn23)n(C)c1=O,i,.
CC(C)c1nc(-c2ccc(N3CCN(C(=O)/C=C\c4ccc5c(c4)OCO5)CC3)nc2)no1,i,i
COc1ccc(C(=O)NCC(c2cccc(OC)c2)N2CCOCC2)cc1 (centres undefined),i,i
O=C(NCC(O)(c1ccco1)C1CC1)NC1CCCCC1 (centres undefined),+,i
COc1ccc(NC(=O)CN2CCCN(Cc3cc(C)ccc3C)S2(=O)=O)c(OC)c1,i,i
COc1cc(/C=C/C(=O)NCC2CCN(C(=O)COc3ccccc3)CC2)cc(OC)c1OC,i,i
Cn1ccnc1N1CCN(C(=O)c2ccc3c(c2)OCO3)CC1,i,i
CCOC(=O)C1=C(C)NC(=O)CC1c1cccc([N+](=O)[O-])c1 (centres undefined),i,.
COc1ccc(S(=O)(=O)N2CCN(c3cc(-n4ccnc4)ncn3)CC2)c(C)c1C,i,i
CC(C)N1CCc2c(sc(NC(=O)c3ccc([N+](=O)[O-])cc3)c2-c2nc3ccccc3s2)C1,+,.
CCOc1ccc(-n2nnnc2SC(C)C(=O)Nc2cc(C)on2)cc1 (centres undefined),+,.
CC(C)C(=O)NCCS(=O)(=O)N1CCN(CCc2ccccc2)CC1,i,i
COc1ccc(-n2nnc3c(N4CCN(C(=O)CSCc5ccccc5)CC4)ncnc32)cc1,i,.
Cc1nnsc1C(=O)N1CCN(c2ccc(-c3ccccn3)nn2)CC1,i,i
SMILES,AMPAR-TARP mod,GIRK2 activator
N#C/C(=C\c1cccc(Br)c1)c1nc2ccccc2s1,i,.
Cc1nnc2ccc(S(=O)(=O)N(Cc3cc(F)cc(F)c3)c3ccccc3)cn12,i,i
Cc1cccc(CC(=O)Nc2ccc3c(c2)CC(=O)N3C)c1,i,.
O=C(c1ccc(=O)oc1)N1CCN(Cc2nc(-c3ccccc3)cs2)CC1,i,i
CCc1nnc2ccc(N3CCN(S(=O)(=O)c4ccc5c(c4)OCCO5)CC3)nn12,i,i
CCCC(CCC)C(=O)N1CCN(c2nccn2CC)CC1,+,i
O=C(C1CC1)N1CCN(c2ccc(-c3ccc(Cl)cc3)nn2)CC1,i,i
COc1ccccc1C1(C(=O)N2CCC(c3cccs3)CC2)CCOCC1,+,i
COc1cc(C(=O)Nc2cccc(N3CCCCC3=O)c2)c([N+](=O)[O-])cc1OC,i,i
COc1ccc(S(=O)(=O)NCCCCN2CCOC(c3ccccc3)C2)c(C)c1 (centres undefined),.,i
COc1ccccc1CCNC(=O)C(=O)Nc1ccc2c(c1)N(S(C)(=O)=O)CCC2,i,i
Cn1c(=O)c2cc(C(=O)NCCCn3ccnc3)sc2n(C)c1=O,+,i
CC(O)(CNC(=O)COc1ccc2ccccc2c1)c1ccccc1 (centres undefined),i,i
CCOc1ccccc1-c1nc(COC(=O)c2nnn(-c3ccc(Cl)cc3)c2C)c(C)o1,+,.
COCC(=O)N1CCCc2ccc(NC(=O)CCSc3ccccc3)cc21,+,i
CC(=O)c1ccc(NC(=O)CCCS(=O)(=O)c2ccc(C)cc2)cc1,i,i
Cc1ccc(N2C(=O)CCS2(=O)=O)cc1S(=O)(=O)NCc1ccccn1,i,i
CNS(=O)(=O)c1ccc(C(=O)Nc2cccc(C(F)(F)F)c2)o1,+,i
